Consider 86 sequences from the supplement of paper PMC4166925.

± gives the standard deviation of the averaged measurements. Over roughly 33,000 sequences, “E-score (dimensionless, -0.5 to 0.5)” has its median near -0.049; the highest 2% begin near 0.37. Many of the other results were omitted from the sample, so the highest values are more common in it than they were.

In this assay the test system is T1, PmTbr T-box DNA-binding domain (GST fusion).
T1 sequence: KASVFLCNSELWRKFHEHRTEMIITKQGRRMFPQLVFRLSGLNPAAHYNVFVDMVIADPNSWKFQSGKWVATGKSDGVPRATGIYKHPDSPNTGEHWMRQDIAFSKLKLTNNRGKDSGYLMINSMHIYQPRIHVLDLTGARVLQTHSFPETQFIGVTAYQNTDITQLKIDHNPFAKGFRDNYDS
As to the kind of experiment: PBM E-score of 8-mer (E-score (dimensionless, -0.5 to 0.5)); Tbr is Tbrain of the sea star Patiria miniata (Pm) or the sea urchin Strongylocentrotus purpuratus (Sp); higher = stronger binding preference. Conditions: the construct has about 5 more residues each side. The method, then:
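Universal protein-binding microarray (Agilent AMADID 016060, 60-bp probes with a 35-bp variable region) incubated with 200 nM GST-fused Patiria miniata Tbr T-box DNA-binding domain (residues 272-466) in PBS pH 7.5. Scored for every ungapped 8-mer (given with its reverse complement) by the Universal PBM Analysis Suite as E-score (modified Wilcoxon-Mann-Whitney enrichment, range -0.5 to 0.5; >0.45 counts as bound) and Z-score of median probe intensity. Two replicate arrays (datasets 1 and 2).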
As for GTCTTCAA, the “PBM E-score of 8-mer” value was -0.0747 ± 0.03.

Turning to AGCGTTAA, the “PBM E-score of 8-mer” value is 0.265 ± 0.06.

CCTGTTAA: the “PBM E-score of 8-mer” value was found to be 0.185 ± 0.023.

For the sequence ACGTGAAC, the “PBM E-score of 8-mer” value was determined as 0.112 ± 0.051.

For the sequence ATTCACGC, the “PBM E-score of 8-mer” value is 0.4258 ± 0.0014.

CACCTTAA: the “PBM E-score of 8-mer” value was 0.385 ± 0.011.

Regarding AGCATCCC, the “PBM E-score of 8-mer” value is -0.136 ± 0.039.

As to CAACGTCA, the “PBM E-score of 8-mer” value is 0.0459 ± 0.035.

Take GACTACCA: the “PBM E-score of 8-mer” value was -0.0358 ± 0.082.

On to ACGAGGTA, for which the “PBM E-score of 8-mer” value worked out at -0.046 ± 0.031.

Turning to ACCTCACG, the “PBM E-score of 8-mer” value amounted to 0.269 ± 0.038.

With AAAAGACT, the “PBM E-score of 8-mer” value was determined as -0.205 ± 0.034.

For the sequence AAGGGTGT, the “PBM E-score of 8-mer” value turned out to be 0.399 ± 0.018.

Consider CACCTGCC, for which the “PBM E-score of 8-mer” value was found to be 0.406 ± 0.021.

In the case of GCCTCTGA, the “PBM E-score of 8-mer” value is 0.0009 ± 0.067.

As to AGCAGAAC, the “PBM E-score of 8-mer” value amounted to -0.287 ± 0.013.

As to AGCCCCAG, the “PBM E-score of 8-mer” value is -0.138 ± 0.057.

With GTATTCGA, the “PBM E-score of 8-mer” value is 0.0428 ± 0.0073.

Regarding AGTGCTAA, the “PBM E-score of 8-mer” value came out at 0.421 ± 0.012.

For the sequence GCGACACC, the “PBM E-score of 8-mer” value stood at 0.462 ± 0.011.

On to GGTGTTTA, for which the “PBM E-score of 8-mer” value was found to be 0.399 ± 0.015.

GTATGCCA: the “PBM E-score of 8-mer” value came to -0.0108 ± 0.032.

GACCTTCC: the “PBM E-score of 8-mer” value worked out at 0.0338 ± 0.01.

Consider CACGTGAA, for which the “PBM E-score of 8-mer” value stood at 0.176 ± 0.044.

On to GATCGCAA, for which the “PBM E-score of 8-mer” value came out at 0.244 ± 0.013.

In the case of ATAGGTGA, the “PBM E-score of 8-mer” value amounted to 0.345 ± 0.028.

For CGTGGCAC, the “PBM E-score of 8-mer” value was 0.233 ± 0.052.

In the case of ATCACAGA, the “PBM E-score of 8-mer” value came out at 0.129 ± 0.011.

As for AAACTCTT, the “PBM E-score of 8-mer” value is -0.11 ± 0.032.

On to ACGTGTCT, for which the “PBM E-score of 8-mer” value stood at 0.198 ± 0.0036.

For ATTCGCAA, the “PBM E-score of 8-mer” value worked out at 0.298 ± 0.027.

With ATCGCGAA, the “PBM E-score of 8-mer” value came to 0.335 ± 0.046.

On to GGGTGCGA, for which the “PBM E-score of 8-mer” value was 0.4765 ± 0.0031.

Turning to CAGCACAG, the “PBM E-score of 8-mer” value is -0.0973 ± 0.029.

As to AAATGGCC, the “PBM E-score of 8-mer” value is -0.316 ± 0.0079.

Consider GTGTTAGA, for which the “PBM E-score of 8-mer” value was 0.419 ± 0.0094.

CGGAGTCC: the “PBM E-score of 8-mer” value was -0.183 ± 0.043.

For CTGTGACA, the “PBM E-score of 8-mer” value came to 0.3356 ± 0.0016.

For the sequence AGCGTTGA, the “PBM E-score of 8-mer” value was determined as 0.102 ± 0.055.

On to CCACCTTA, for which the “PBM E-score of 8-mer” value was 0.246 ± 0.036.

Consider CGCGACAA, for which the “PBM E-score of 8-mer” value was found to be 0.336 ± 0.0038.

In the case of CACAACAG, the “PBM E-score of 8-mer” value came out at 0.161 ± 0.033.

For the sequence TCGTGACA, the “PBM E-score of 8-mer” value turned out to be 0.358 ± 0.017.

For CCTCACAG, the “PBM E-score of 8-mer” value was 0.127 ± 0.049.

Consider CTGCCACC, for which the “PBM E-score of 8-mer” value was 0.265 ± 0.036.

As for ACGACACT, the “PBM E-score of 8-mer” value stood at 0.298 ± 0.0045.

ACTTCTCC: the “PBM E-score of 8-mer” value was determined as -0.0311 ± 0.0014.

Consider GGTACGAC, for which the “PBM E-score of 8-mer” value stood at -0.0493 ± 0.042.

Take CAGGTGAA: the “PBM E-score of 8-mer” value is 0.1748 ± 0.0016.

For TAGGTCGA, the “PBM E-score of 8-mer” value is -0.111 ± 0.085.

Take AGACCTCA: the “PBM E-score of 8-mer” value came out at 0.0571 ± 0.053.

AAGTGACG: the “PBM E-score of 8-mer” value came to 0.4043 ± 0.003.

In the case of ACACTTAC, the “PBM E-score of 8-mer” value is 0.412 ± 0.0079.

In the case of ACTAGCAC, the “PBM E-score of 8-mer” value amounted to 0.381 ± 0.013.

Turning to ATTCAGAG, the “PBM E-score of 8-mer” value came to -0.13 ± 0.0013.

Take AAAACATT: the “PBM E-score of 8-mer” value was found to be -0.0945 ± 0.013.

As for AATGTCGG, the “PBM E-score of 8-mer” value stood at -0.0392 ± 0.026.

Take ATGGGCTC: the “PBM E-score of 8-mer” value is -0.154 ± 0.16.

As to CCACATTC, the “PBM E-score of 8-mer” value is 0.104 ± 0.038.

As to ACCAGGTG, the “PBM E-score of 8-mer” value is 0.369 ± 0.028.

As for AGACTAGG, the “PBM E-score of 8-mer” value stood at -0.0553 ± 0.059.

Turning to GCCGTGCC, the “PBM E-score of 8-mer” value was found to be 0.0438 ± 0.036.

In the case of GACCTGAC, the “PBM E-score of 8-mer” value came to -0.0852 ± 0.017.

GAGTGTCC: the “PBM E-score of 8-mer” value stood at -0.0246 ± 0.07.

On to ATGAGGTA, for which the “PBM E-score of 8-mer” value is -0.093 ± 0.027.

With AGGTGACC, the “PBM E-score of 8-mer” value was determined as 0.172 ± 0.052.

Turning to AACATTTG, the “PBM E-score of 8-mer” value was 0.0235 ± 0.04.

As for AACTCAAC, the “PBM E-score of 8-mer” value was determined as -0.0361 ± 0.029.

As to CGGGGCAA, the “PBM E-score of 8-mer” value was -0.147 ± 0.097.

With CGGTCTTA, the “PBM E-score of 8-mer” value is -0.0111 ± 0.035.

Take CACAGCGA: the “PBM E-score of 8-mer” value came to 0.0526 ± 0.053.

In the case of GATGGTCA, the “PBM E-score of 8-mer” value was -0.26 ± 0.0048.

Consider TCGCGAAA, for which the “PBM E-score of 8-mer” value came to 0.409 ± 0.025.

On to GGCACCAC, for which the “PBM E-score of 8-mer” value came out at 0.225 ± 0.022.

As to ACTGCTGA, the “PBM E-score of 8-mer” value was determined as 0.181 ± 0.035.

Take GGTGAACA: the “PBM E-score of 8-mer” value is 0.00576 ± 0.0094.

Consider ATGTGAAC, for which the “PBM E-score of 8-mer” value is 0.175 ± 0.039.

Turning to AGACGCTG, the “PBM E-score of 8-mer” value was -0.078 ± 0.052.

Take CGCTCATA: the “PBM E-score of 8-mer” value is -0.08565 ± 0.00083.

As to ATCACTTC, the “PBM E-score of 8-mer” value is 0.293 ± 0.015.

Regarding TGCGCGAA, the “PBM E-score of 8-mer” value was determined as 0.307 ± 0.017.

With AGGTGCAA, the “PBM E-score of 8-mer” value came to 0.4484 ± 0.0012.

Consider GCCTGTGA, for which the “PBM E-score of 8-mer” value stood at 0.107 ± 0.014.

In the case of CCAGGTGC, the “PBM E-score of 8-mer” value was determined as 0.379 ± 0.014.

Consider GTGACGAA, for which the “PBM E-score of 8-mer” value worked out at 0.371 ± 0.014.

For the sequence ACGTGTCG, the “PBM E-score of 8-mer” value is 0.385 ± 0.022.
